Screen size: about 290,000 compounds; about 570 (0.2%) were called active. Inconclusive results (about 1%) are left out. Rule as the data show it: active = inhibition mostly above about 51% (no sharp cut-off); inconclusive = no clear call, values can overlap the other calls; inactive = mostly below about 53%. Many of the other results were omitted from the sample, so actives are more common in it than they were.
Target: Voltage-dependent N-type calcium channel subunit alpha-1B (Homo sapiens) (UniProt Q00975)
Sequence (Q00975 whole entry, looked up): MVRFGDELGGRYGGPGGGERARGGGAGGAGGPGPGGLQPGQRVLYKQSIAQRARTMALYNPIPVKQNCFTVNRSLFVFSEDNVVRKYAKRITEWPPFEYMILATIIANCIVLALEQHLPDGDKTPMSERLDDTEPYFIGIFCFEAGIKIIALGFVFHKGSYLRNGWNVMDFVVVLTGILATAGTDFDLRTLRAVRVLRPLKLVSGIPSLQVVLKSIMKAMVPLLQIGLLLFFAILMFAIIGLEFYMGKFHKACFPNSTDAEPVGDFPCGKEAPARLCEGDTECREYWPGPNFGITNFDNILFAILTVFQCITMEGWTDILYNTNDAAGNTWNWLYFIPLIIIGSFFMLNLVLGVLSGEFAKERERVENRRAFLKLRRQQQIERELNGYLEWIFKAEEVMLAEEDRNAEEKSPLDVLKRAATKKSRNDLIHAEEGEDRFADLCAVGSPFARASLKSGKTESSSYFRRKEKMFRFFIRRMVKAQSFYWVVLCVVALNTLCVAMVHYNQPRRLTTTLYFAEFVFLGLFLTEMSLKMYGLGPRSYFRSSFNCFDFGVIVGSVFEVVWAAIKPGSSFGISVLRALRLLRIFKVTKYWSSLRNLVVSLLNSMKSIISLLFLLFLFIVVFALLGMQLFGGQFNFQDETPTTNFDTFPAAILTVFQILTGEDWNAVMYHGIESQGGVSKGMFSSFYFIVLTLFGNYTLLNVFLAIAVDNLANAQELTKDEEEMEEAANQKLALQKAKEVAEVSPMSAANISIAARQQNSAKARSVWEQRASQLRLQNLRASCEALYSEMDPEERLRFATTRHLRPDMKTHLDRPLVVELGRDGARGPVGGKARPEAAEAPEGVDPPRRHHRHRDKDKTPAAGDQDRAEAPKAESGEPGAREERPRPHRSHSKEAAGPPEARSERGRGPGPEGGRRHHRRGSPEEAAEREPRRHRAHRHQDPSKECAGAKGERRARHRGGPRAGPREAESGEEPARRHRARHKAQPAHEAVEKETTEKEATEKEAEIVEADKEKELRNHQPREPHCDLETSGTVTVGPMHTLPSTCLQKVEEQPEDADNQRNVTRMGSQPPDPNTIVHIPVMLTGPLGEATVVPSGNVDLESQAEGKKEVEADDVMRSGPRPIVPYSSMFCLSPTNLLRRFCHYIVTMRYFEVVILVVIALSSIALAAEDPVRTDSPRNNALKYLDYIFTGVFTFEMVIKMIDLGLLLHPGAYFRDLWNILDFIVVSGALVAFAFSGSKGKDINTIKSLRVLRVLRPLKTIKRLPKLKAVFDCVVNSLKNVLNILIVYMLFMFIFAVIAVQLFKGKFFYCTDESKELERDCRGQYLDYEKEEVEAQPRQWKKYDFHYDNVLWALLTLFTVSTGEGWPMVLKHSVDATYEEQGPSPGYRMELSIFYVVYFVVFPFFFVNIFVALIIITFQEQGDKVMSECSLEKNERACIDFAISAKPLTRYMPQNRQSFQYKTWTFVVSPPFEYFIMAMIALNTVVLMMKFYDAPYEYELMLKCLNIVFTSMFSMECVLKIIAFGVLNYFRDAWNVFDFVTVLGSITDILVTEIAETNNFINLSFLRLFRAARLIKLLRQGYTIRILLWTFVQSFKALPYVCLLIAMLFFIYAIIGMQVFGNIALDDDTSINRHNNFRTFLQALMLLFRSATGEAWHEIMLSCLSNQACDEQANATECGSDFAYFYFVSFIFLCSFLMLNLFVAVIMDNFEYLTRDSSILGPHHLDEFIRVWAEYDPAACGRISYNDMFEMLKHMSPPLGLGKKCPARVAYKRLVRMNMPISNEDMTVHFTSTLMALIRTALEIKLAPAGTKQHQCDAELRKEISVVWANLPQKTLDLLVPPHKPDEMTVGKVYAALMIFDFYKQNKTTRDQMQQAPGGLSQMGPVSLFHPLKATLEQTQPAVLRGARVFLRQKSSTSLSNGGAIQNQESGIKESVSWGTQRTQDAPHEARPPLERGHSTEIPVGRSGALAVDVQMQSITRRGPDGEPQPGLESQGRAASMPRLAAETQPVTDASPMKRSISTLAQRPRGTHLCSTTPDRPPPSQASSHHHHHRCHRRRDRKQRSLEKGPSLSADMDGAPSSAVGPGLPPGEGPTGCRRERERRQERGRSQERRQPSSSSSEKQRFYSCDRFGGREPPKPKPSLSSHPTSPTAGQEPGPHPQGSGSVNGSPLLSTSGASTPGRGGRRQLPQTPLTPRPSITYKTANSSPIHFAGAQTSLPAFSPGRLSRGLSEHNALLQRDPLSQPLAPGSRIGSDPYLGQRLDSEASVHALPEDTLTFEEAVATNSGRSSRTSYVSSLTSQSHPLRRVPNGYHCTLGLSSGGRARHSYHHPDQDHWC
Test: inhibitors of Mint1-CaV2.2 protein interaction, biochemical, HTRF (AID 2073)
Settings: at 20 µM, stronger effect = higher value
[1] = measured here: average of repeat tests

COC(=O)c1sccc1NC(=O)c1ccc(C(C)C)cc1
inhibition: 1% (inactive)

CN(C)[C@@H]1C(=O)C(C(N)=O)=C(O)[C@@]2(O)C(=O)C3=C(O)c4c(O)ccc(Cl)c4[C@@H](O)[C@H]3C[C@@H]12
inhibition: 56.1% (active)

O=S(=O)(/N=C(/Nc1ccccc1)c1ccccc1O)c1ccccc1
inhibition: -7.3% (inactive)

CCc1ccccc1N1CSC2=C(C#N)C(c3cc(OC)c(OC)cc3OC)CC(=O)N2C1 (stereo not drawn)
inhibition: 75.6% (inactive)
inhibition [1]: 34.5%

C=CCN1C(=O)N/C(=C/c2ccc(N3CCOCC3)o2)C1=O
inhibition: 55.4% (inactive)
inhibition [1]: 7.9%

CCCNC(=O)CSc1nccn1Cc1ccco1
inhibition: -17.8% (inactive)

S=C(Nc1cccnc1)Nc1cccc2cnccc12
inhibition: 79.7% (inactive)
inhibition [1]: 4.7%

CCc1nn2c(=O)cc(COc3ccc(/C=C4\C(=N)N5N=C(C)SC5=NC4=O)cc3)nc2s1
inhibition: 60% (active)

COc1ccc(NC(=O)c2c(NC(=O)CCC(=O)O)sc3c2CCCCC3)cc1
inhibition: 63.8% (inactive)
inhibition [1]: 9.3%

CC(C)C(C(=O)O)N1C(=O)/C(=C/C=C/c2ccco2)SC1=S (stereo not drawn)
inhibition: 49.5% (inactive)

COc1cc(OC)c(C2CC(=O)N3CN(c4ccc(C)cc4)CSC3=C2C#N)cc1OC (stereo not drawn)
inhibition: 65.7% (inactive)
inhibition [1]: 14.9%

COc1cc(/C=N/NC(=O)c2ccncc2)ccc1OC(C)=O
inhibition: 11.8% (inactive)

COC(=O)c1ccccc1NC(=O)COc1ccc(S(=O)(=O)N2CCCC2)cc1C
inhibition: 6.4% (inactive)

COc1cc(C2CC(=O)N3CN(Cc4ccccc4)CSC3=C2C#N)ccc1OCc1ccccc1 (stereo not drawn)
inhibition: 82.7% (inactive)
inhibition [1]: 44.4%

COc1ccc(N2Cc3ccc(C(=O)N/N=C\c4ccc(O)cc4O)cc3C2)cc1
inhibition: 68.9% (inactive)
inhibition [1]: 29.4%

CCOC(=O)c1c(NC(=O)COC)sc(C(C)=O)c1C
inhibition: 6.4% (inactive)

Cc1c(Cl)cccc1NC(=O)CCCN1C(=O)c2cccnc2C1=O
inhibition: 3.3% (inactive)

CCOc1ccc(Oc2c(C)oc3cc(O)ccc3c2=O)cc1
inhibition: 15.1% (inactive)

O=C(N/N=C/c1ccoc1)c1cc(O)cc(O)c1
inhibition: 18.3% (inactive)

CC(C(=O)O)N1C(=O)/C(=C/C=C/c2ccco2)SC1=S (stereo not drawn)
inhibition: 77.7% (active)

CC(=O)c1ccc(NC(=O)c2cc3nc4c(c(C(F)(F)F)n3n2)CCCC4)cc1
inhibition: 33.2% (inactive)

COc1cc(/C=C(/C#N)c2nc(-c3cc4ccccc4oc3=O)cs2)cc([N+](=O)[O-])c1O
inhibition: 80.7% (active)

CCn1c(SCC(=O)N2CCC(C)CC2)nc2c1c(=O)n(C)c(=O)n2C
inhibition: 2.5% (inactive)

Nc1nc(-c2ccc([N+](=O)[O-])cc2)cs1
inhibition: 35.7% (inactive)

O=c1oc2ccccc2c2oc3cc(O)c(O)cc3c12
inhibition: 20% (inactive)

O=C(O)C1Nc2c(C(F)(F)F)ccc(Cl)c2C2C=CCC12 (stereo not drawn)
inhibition: 7.3% (inactive)

N#CC1=C(N)Nc2ncnn2C1c1ccc([N+](=O)[O-])cc1 (stereo not drawn)
inhibition: -11.4% (inactive)

CCn1c(O)c(/C=C/C=C/C=Nc2ccccc2)sc1=S
inhibition: 1.5% (inactive)

O=C(NNC(=S)NC(=O)c1ccccc1)c1ccc([N+](=O)[O-])cc1
inhibition: -13% (inactive)

O=C(CSc1nnc(SCc2ccccc2)s1)N/N=C/c1c[nH]c2ccccc12
inhibition: 44.7% (inactive)

COc1ccc(Nc2c(-c3ccc(OC)cc3)nc3cnccn23)cc1
inhibition: -9.1% (inactive)

Cc1ccc(C)c(N2CCN(C(=O)CCn3c(=S)[nH]c4cc5c(cc4c3=O)OCO5)CC2)c1
inhibition: 4.3% (inactive)

CC(=O)c1ccc2noc(-c3cccc(F)c3)c2c1
inhibition: -6.7% (inactive)

Cc1cc(Cl)c(OCCOCCN2CCCCC2)c(Br)c1
inhibition: -0.3% (inactive)

Fc1ccccc1Nc1nc2c(s1)CCc1ccccc1-2
inhibition: 94.8% (active)

Cc1cccc2sc(NC(=O)c3cccc(S(=O)(=O)N4CCc5ccccc54)c3)nc12
inhibition: 68.3% (active)

CCOC(=O)c1cc2c(=O)n3ccccc3nc2n(Cc2ccco2)c1=NC(=O)c1ccc(OC)cc1
inhibition: 33.1% (inactive)

CCc1ccccc1N1CSC2=C(C#N)C(c3ccccc3F)CC(=O)N2C1 (stereo not drawn)
inhibition: 84.5% (active)

CC(C)NC(=O)C1(S(=O)(=O)c2ccccc2)CC=CC1
inhibition: 4.8% (inactive)

CCC(C)(C)n1nnnc1C(c1ccc(Cl)cc1)N1CCN(C)CC1 (stereo not drawn)
inhibition: -3.8% (inactive)

CCCCN(C)C(=O)CSc1nc(NCc2ccc(OC)cc2)c2ccccc2n1
inhibition: -1% (inactive)
